Assay outcomes (PubChem)
Sampled rows, rich in hits. Any-hit rate of the full collection: about 2.9%.
proKLK7 act: proKLK7 zymogen activators, primary screen, biochemical, fluorescence intensity. Kallikrein-7 (Homo sapiens), P49862. purified proKLK7, EDANS-DABCYL substrate fluorescence; 100% is mature enzyme control, 0% vehicle. activation, % at 7 µM. 0.9% of 370,000 active. AID 652039, 2013;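 active = activation above the mean of all tested compounds plus 3 SD, computed per campaign excluding outliers beyond control limits, cut at about 13% in these data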
Target sequence (P49862 whole entry, looked up): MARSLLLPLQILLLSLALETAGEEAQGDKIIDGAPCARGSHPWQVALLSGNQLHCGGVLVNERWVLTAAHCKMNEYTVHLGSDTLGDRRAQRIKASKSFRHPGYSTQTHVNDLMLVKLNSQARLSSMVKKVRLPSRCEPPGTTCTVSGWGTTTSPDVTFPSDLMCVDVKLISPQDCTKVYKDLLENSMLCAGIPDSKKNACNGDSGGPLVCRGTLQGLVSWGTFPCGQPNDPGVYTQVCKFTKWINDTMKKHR
GAA850 FXN act: FXN promoter activators, primary screen, cell-based, luciferase luminescence, HEK293 lucGAA850; HEK293 lucGAA850 FXN promoter luciferase reporter, 24 h; percent of 10 µM SAHA response; activation, % at 6 µM; 0.56% of 360,000 active; AID 540364, 2011;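 active = activation above the average of all compounds screened plus 3 SD, cutoff fixed separately per campaign, cut at about 7.5% in these data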;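 note: 0% = DMSO wells and 100% = 10 µM SAHA wells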
SMARCA2 act: SMARCA2 (BRM) function activators, primary screen, cell-based, luminescence, high throughput; MG213 cells, MMTV-luciferase reporter, dexamethasone, overnight; activation, % at 9.1 µM; 1% of 370,000 active; AID 652017, 2013; in the data active = activation above about 7.8%;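 note: 0% = vehicle wells and 100% = reference activator wells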
FAS-TE inh: FAS thioesterase domain inhibitors, primary screen, biochemical, fluorescence intensity, uHTS; recombinant FAS-TE, OMFH fluorogenic substrate, fluorescence endpoint; AID 602261, 2012; 0.67% of 360,000 active; inhibition, % at 15 µM;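 active = compounds whose normalised, plate-corrected inhibition of enzyme fluorescence in the single-dose primary screen is 50% or more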;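 note: 0% = DMSO with enzyme and 100% = substrate without enzyme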
FAS-TE inh conf: FAS thioesterase domain inhibitors, confirmation, biochemical, fluorescence intensity, single concentration; shares compounds with FAS-TE inh; recombinant FAS-TE, OMFH fluorogenic substrate; inhibition, % at 15 µM; 45% of 2,300 active;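 active = compounds inhibiting the enzyme by at least 50% at 15 µM in any one of the replicates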;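 note: 0% = enzyme with DMSO only and 100% = wells lacking enzyme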
* hit, by the source's call; · = no result given.

SMILES	proKLK7 act	GAA850 FXN act	SMARCA2 act	FAS-TE inh	FAS-TE inh conf
Cc1c(C)c2ccc(Oc3ccc([N+](=O)[O-])cc3C(F)(F)F)c(C)c2oc1=O	-0.3	1.9	-0.5	17.5	·
CC(C)CC1C(=O)N(Cc2cn(CCC3OCCCO3)nn2)CCS(=O)(=O)N1Cc1ccc(-c2cccc(N(C)C)c2)cc1 (stereo unspecified)	0.4	-1.8	-4.4	4.5	·
CCCC(C)C1c2c(c(C)c(C)oc2=O)Oc2c(C)c(C)oc(=O)c21 (stereo unspecified)	-0.4	1.3	1.4	58.6*	55.9*
CC(C)(C)OC(=O)NCCCC[C@H](NC(=O)c1nc[nH]c1C(=O)NC1CCN(C(=O)OC(C)(C)C)CC1)C(=O)OC(C)(C)C	0.8	-6.7	1.0	84.1*	58.8*
COC1=Nc2ccccc2N2CCN=C12	-8.6	·	-2.8	-8.1	·
Cc1cn(C2OC(COC(=O)c3ccccc3)C(OC(=O)c3ccccc3)C2OC(=O)c2ccccc2)c(=O)[nH]c1=O (stereo unspecified)	-0.4	1.6	-2.8	86.7*	5.2
CN(C(=O)COC(=O)c1ccc[nH]c1=O)C1CCCCC1	-0.2	0.5	-1.4	-1.2	·
CCC(=O)Nc1cccc(NC(=S)NC(=O)c2ccccc2)c1	-0.1	2.8	6.2	-10.9	·
CCOC1=C2CN(S(=O)(=O)c3ccc(C)cc3)[C@@H](c3ccccc3)C[C@H]2[C@H]2C(=O)N(c3ccccc3)C(=O)[C@H]2C1	0.6	·	5.8	68.8*	9.4
CN1C(=O)c2ccccc2NC(=O)[C@]12O[C@@H]2c1cccc(O)c1	-1.1	1.0	0.2	-9.0	·
O=c1c2cc(F)ccc2[nH]c(=S)n1CCCN1CCOCC1	-0.3	1.4	-1.0	-4.5	·
CCN(CC)CCN1C(=O)c2ccccc2NC1c1ccc(N(C)C)cc1 (stereo unspecified)	2.8	-4.0	-1.9	-7.4	·
O=C1NC(Cc2ccccc2)c2nc3cc(F)ccc3c(=O)n2-c2cc3ccccc3cc21 (stereo unspecified)	-1.8	-7.0	-3.2	91.5*	34.5
CCOc1ccccc1NC(=O)CSC1=C(C#N)C(c2ccco2)C(C(=O)Nc2nc3ccccc3s2)=C(C)N1 (stereo unspecified)	-2.2	2.7	2.2	81.3*	18.8
O=C1NC(Cc2ccccc2)c2nc3cc(F)c(F)cc3c(=O)n2-c2cc3ccccc3cc21 (stereo unspecified)	-1.6	-3.9	-3.0	85.5*	14.1
O=C(Nc1nc(-c2ccc(S(=O)(=O)N3CCCC3)cc2)cs1)C1COc2ccccc2O1 (stereo unspecified)	-2.1	-6.9	-1.5	89.6*	43.1*
Cc1cccc(C(=O)OCC(=O)NCc2cccs2)c1	-0.4	4.0	-1.6	-7.0	·
O=c1[nH]c(=S)c2c(n1-c1ccccc1)CCC2	2.5	3.9	-4.0	-7.7	·
NNc1nc2c(-c3ccc(F)cc3)nnn2c2ccccc12	-1.0	6.2	7.1	-4.1	·
COc1ccc2c(c1)OC[C@H]1[C@H]2N2C(=O)c3ccc(C)cc3NC(=O)[C@@]2(C)[C@H]1c1ccccc1	-0.9	-6.8	1.2	90.3*	40.3
Cc1ccc(S(=O)(=O)c2c(C)nn(C(C)(C)C)c2OC(=O)c2ccc(Br)o2)cc1	0.3	-1.4	-3.5	15.1	·
CCOC1=C2CN(S(=O)(=O)c3ccc(C)cc3)[C@H](c3cccc4ccccc34)C[C@H]2C(C#N)(C#N)C(C#N)(C#N)C1	·	·	·	63.2*	29.5
COc1cc(C2C(=O)c3ccccc3C2=O)ccc1O	-9.1	0.3	3.1	-6.0	·
COc1ccc(-n2c(SCc3ccc([N+](=O)[O-])cc3)nnc2-c2ccc(C)cc2)cc1	-0.5	3.9	-2.0	58.2*	42.3
CCOC1=C2[C@@H](CN(S(=O)(=O)c3ccc(C)cc3)[C@H]2c2ccc(CC)cc2)[C@H]2C(=O)N(c3ccccc3)C(=O)[C@H]2C1	0.3	·	-3.2	50.4*	9.7
Nc1cc(-c2ccc(OC(F)(F)F)cc2)nn1-c1ccc(Cl)c(Cl)c1	0.7	-0.1	-1.9	58.2*	25.0
